Reference: PubChem BioAssay (NCATS)
Results filed as inconclusive are left out. Where a call stands in place of a potency, no number is given. Calls of active or inactive are those of the source. The call rests on the fitted dose curve; in most records, active means well fitted curve in the direction sought with a large enough effect; inconclusive means small, poorly fitted or top-dose-only effect, or another doubt; inactive means no such curve, though single readings can be large; an effect the other way counts as inactive or inconclusive.

Experiments:
[1] = target: N-terminal Xaa-Pro-Lys N-methyltransferase 1 (Homo sapiens) (UniProt Q9BV86); experiment: qHTS Assay for Inhibitors of N-terminal methyltransferase 1 (NTMT1): LOPAC validation of the NTMT1 SAHH-coupled ThioGlo3 Assay (AID 1347143);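 further: SAH from peptide methylation measured as thiol fluorescence via SAHH coupling and ThioGlo3; nearly all actives have a fitted effect of over 70% in size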; further: potency means the concentration at half of the fitted maximal effect
Sequence of N-terminal Xaa-Pro-Lys N-methyltransferase 1 (Homo sapiens) (Q9BV86 whole entry, looked up): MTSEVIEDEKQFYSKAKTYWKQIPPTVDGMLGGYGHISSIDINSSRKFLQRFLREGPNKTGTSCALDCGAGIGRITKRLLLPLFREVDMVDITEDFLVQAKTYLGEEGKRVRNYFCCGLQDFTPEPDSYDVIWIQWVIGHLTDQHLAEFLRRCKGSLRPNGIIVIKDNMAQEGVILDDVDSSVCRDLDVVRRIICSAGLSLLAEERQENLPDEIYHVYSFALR
Method in brief: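 NTMT1 125nM + cpds (various conc.), 1 min RT; add SAM 100uM/SAHH 10uM/ThioGlo3 15uM (addition mix). SAHH-coupled thiol detection, Ex340/Em450, t0 and 30 min RT; signal normalized to background. LOPAC 1280-cpd pilot.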

[2] = system: Zika virus NS2B-NS3 protease (unlinked); experiment: Optimization of GU AMC qHTS for Zika virus inhibitors: Unlinked NS2B-NS3 protease assay (AID 1347151); further: nearly all actives have a fitted effect of over 80% in size; further: potency means the concentration at half of the fitted maximal effect
Method in brief: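 Noncovalent NS2B hydrophilic domain–NS3 protease complex (25 nM final) in 10 mM Tris-HCl pH 8.0, 0.01% Tween 20; AMC substrate, room temperature 15 min (~20% conversion); fluorescence change normalized, 4-parameter Hill fit.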

[3] = system: Zika virus NS2B-NS3 protease; experiment: Primary screen GU AMC qHTS for Zika virus inhibitors (AID 1347154); further: nearly all actives have a fitted effect of over 70% in size
Method in brief: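 Fluorogenic AMC-substrate cleavage by noncovalent NS2B-NS3 protease complex (25 nM, pH 8.0 Tris buffer with Tween 20) followed for 15 minutes at room temperature (~20% conversion). Percent inhibition from ex340/em450 signal change, fitted by 4-parameter Hill equation.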

[4] = qHTS of pediatric cancer cell lines to identify multiple opportunities for drug repurposing: Confirmatory screen for MG 63 (6-TG R) cells (AID 1347119); further: nearly all actives have a fitted effect of over 55% in size; further: potency means the concentration at half of the fitted maximal effect
Method in brief: (§1)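 Cells (500-1,000/well) rested 5 h, then received compounds for 48 h; metabolically active cells were measured by CellTiter-Glo luminescence. Final concentrations spanned up to 46 µM (MIPE, 11-point) or 0.59 nM-46 µM (NPC, 8-point) in primary screens, 11-point in follow-ups.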

[5] = qHTS of pediatric cancer cell lines to identify multiple opportunities for drug repurposing: Confirmatory screen for Rh41 cells (AID 1347123);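 further: 48 h compound exposure; nearly all actives have a fitted effect of over 60% in size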; further: potency means the concentration at half of the fitted maximal effect
Method in brief: as §1

[6] = qHTS of pediatric cancer cell lines to identify multiple opportunities for drug repurposing: Confirmatory screen for Rh18 cells (AID 1347125); further: nearly all actives have a fitted effect of over 55% in size; further: potency means the concentration at half of the fitted maximal effect
Method in brief: as §1

[7] = qHTS of pediatric cancer cell lines to identify multiple opportunities for drug repurposing: Confirmatory screen for Rh30 cells (AID 1347126); further: nearly all actives have a fitted effect of over 55% in size; further: potency means the concentration at half of the fitted maximal effect
Method in brief: as §1

[8] = qHTS of pediatric cancer cell lines to identify multiple opportunities for drug repurposing: Confirmatory screen for Saos-2 cells (AID 1347127); further: nearly all actives have a fitted effect of over 60% in size; further: potency means the concentration at half of the fitted maximal effect
Method in brief: as §1

[9] = qHTS of pediatric cancer cell lines to identify multiple opportunities for drug repurposing: Confirmatory screen for OHS-50 cells (AID 1347128);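 further: compound exposure lasted 48 h at 37 degrees C; nearly all actives have a fitted effect of over 55% in size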; further: potency means the concentration at half of the fitted maximal effect
Method in brief: as §1

[10] = qHTS of pediatric cancer cell lines to identify multiple opportunities for drug repurposing: Confirmatory screen for control Hh wild type fibroblast cells (AID 1347121); further: nearly all actives have a fitted effect of over 70% in size; further: potency means the concentration at half of the fitted maximal effect
Method in brief: as §1

[11] = qHTS of pediatric cancer cell lines to identify multiple opportunities for drug repurposing: Confirmatory screen for SK-N-SH cells (AID 1347129);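 further: cells exposed to compound for 48 h before viability read; nearly all actives have a fitted effect of over 60% in size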; further: potency means the concentration at half of the fitted maximal effect
Method in brief: as §1

[12] = qHTS of pediatric cancer cell lines to identify multiple opportunities for drug repurposing: Confirmatory screen for U-2 OS cells (AID 1347122); further: nearly all actives have a fitted effect of over 65% in size; further: potency means the concentration at half of the fitted maximal effect
Method in brief: as §1

[13] = qHTS of pediatric cancer cell lines to identify multiple opportunities for drug repurposing: Confirmatory screen for RD cells (AID 1347124);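 further: cells exposed to compound for 48 h before viability readout; nearly all actives have a fitted effect of over 65% in size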; further: potency means the concentration at half of the fitted maximal effect
Method in brief: as §1

Furin (Homo sapiens) = Furin (Homo sapiens) (UniProt P09958); experiment: Furin counterscreen qHTS for Zika virus inhibitors (AID 1347149);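 further: purified recombinant full-length human furin enzyme at 5 nM; fluorescence gain from furin cutting a BOC-RVRR-AMC peptide substrate over 15 min; top concentration of the series differs between compounds; nearly all actives have a fitted effect of over 70% in size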
Sequence of Furin (Homo sapiens) (P09958 whole entry, looked up): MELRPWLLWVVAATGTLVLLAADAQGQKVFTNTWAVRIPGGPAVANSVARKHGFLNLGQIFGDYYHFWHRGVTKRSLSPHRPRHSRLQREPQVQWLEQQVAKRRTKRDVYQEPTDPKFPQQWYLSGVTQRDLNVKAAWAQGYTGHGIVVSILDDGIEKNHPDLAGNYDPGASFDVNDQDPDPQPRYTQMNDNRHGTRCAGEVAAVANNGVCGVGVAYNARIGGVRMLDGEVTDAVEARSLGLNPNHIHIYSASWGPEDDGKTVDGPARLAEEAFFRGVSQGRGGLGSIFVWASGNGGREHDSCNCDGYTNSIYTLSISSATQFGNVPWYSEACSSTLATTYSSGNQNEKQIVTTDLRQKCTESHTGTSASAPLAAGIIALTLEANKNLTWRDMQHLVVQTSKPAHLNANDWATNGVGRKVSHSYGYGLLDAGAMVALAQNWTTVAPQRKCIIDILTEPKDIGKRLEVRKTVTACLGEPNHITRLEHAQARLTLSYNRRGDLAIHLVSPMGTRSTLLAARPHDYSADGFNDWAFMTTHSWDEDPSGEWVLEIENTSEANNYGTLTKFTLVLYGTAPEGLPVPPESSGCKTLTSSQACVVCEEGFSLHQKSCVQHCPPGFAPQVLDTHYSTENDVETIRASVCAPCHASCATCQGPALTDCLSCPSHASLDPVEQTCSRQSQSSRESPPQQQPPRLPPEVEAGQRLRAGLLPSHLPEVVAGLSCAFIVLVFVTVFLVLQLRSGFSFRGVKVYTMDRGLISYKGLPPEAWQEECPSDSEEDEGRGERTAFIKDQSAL
Method in brief: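 Counterscreen measures cleavage of 2 microM BOC-RVRR-AMC, below its ~15 microM Km, by 5 nM full-length human furin at pH 7.0 after a 15-min compound preincubation. Inhibition derives from the 15-min fluorescence increase at 37C.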

[14] = system: Zika virus NS2B-NS3 protease (unlinked complex); experiment: Primary screen GU Rhodamine qHTS for Zika virus inhibitors: Unlinked NS2B-NS3 protease assay (AID 1347159); further: nearly all actives have a fitted effect of over 60% in size
Method in brief: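 Enzyme 25 nM in Tris-HCl pH 8.0 + 0.01% Tween 20; compounds up to 114 microM, 15 min RT dark; + Rhod110 substrate 1.5 microM; read t0 and 15 min; delta fluorescence → % inhibition → 4-parameter Hill fit.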

## Cc1cccc(C)c1NC1=NCCCS1
[1]
  Potency: inactive
[2]
  Potency: inactive
[3]
  Potency: inactive

## O=c1[nH]c2ccccc2n1CCCN1CCC(n2c(=O)[nH]c3cc(Cl)ccc32)CC1
[4]
  Potency: 6.57 µM (active)
[5]
  Potency: 16.5 µM (active)
[6]
  Potency: 9.27 µM (active)
[7]
  Potency: 7.37 µM (active)
[8]
  Potency: 10.4 µM (active)
[9]
  Potency: 13.1 µM (active)
[1]
  Potency: inactive
[2]
  Potency: inactive
[3]
  Potency: inactive

## CCC1(C2=NCCN2)Cc2ccccc2O1 (stereo not drawn)
[1]
  Potency: inactive
[2]
  Potency: inactive
[3]
  Potency: inactive

## Nc1ccncc1
[1]
  Potency: inactive
[2]
  Potency: inactive
[3]
  Potency: inactive

## COC[C@@H](NC(C)=O)C(=O)NCc1ccccc1
[4]
  Potency: inactive
[10]
  Potency: inactive
[6]
  Potency: inactive
[8]
  Potency: inactive
[9]
  Potency: inactive
[11]
  Potency: inactive
[3]
  Potency: inactive

## CC(C)CC(N(C)C)C1(c2ccc(Cl)cc2)CCC1 (stereo not drawn)
[5]
  Potency: inactive
[6]
  Potency: 20.8 µM (active)
[11]
  Potency: inactive
[3]
  Potency: inactive

## NCC1(CC(=O)O)CCCCC1
[1]
  Potency: inactive
[2]
  Potency: inactive
[3]
  Potency: inactive

## C=C(C)[C@H]1Cc2c(ccc3c2O[C@@H]2COc4cc(OC)c(OC)cc4[C@@H]2C3=O)O1
[4]
  Potency: 0.0329 µM (active)
[10]
  Potency: 0.117 µM (active)
[12]
  Potency: inactive
[13]
  Potency: inactive
[7]
  Potency: inactive
[9]
  Potency: 1.47 µM (active)
[3]
  Potency: inactive

## NCC(O)c1ccc(O)cc1 (stereo not drawn)
[1]
  Potency: inactive
[2]
  Potency: inactive
[3]
  Potency: inactive

## CNCC(O)c1ccc(O)cc1 (stereo not drawn)
[1]
  Potency: inactive
[2]
  Potency: inactive
[3]
  Potency: inactive

## Cn1c(CCCC(=O)O)nc2cc(N(CCCl)CCCl)ccc21
[10]
  Potency: inactive
[13]
  Potency: inactive
[6]
  Potency: inactive
[9]
  Potency: inactive
[11]
  Potency: inactive
[1]
  Potency: 56.2 µM (active)
[3]
  Potency: inactive

## CC[C@@H](CO)NC(=O)[C@@H]1C=C2c3cccc4c3c(cn4C)C[C@H]2N(C)C1
[1]
  Potency: 56.2 µM (active)

## C[C@H]1O[C@@H](O[C@H]2[C@@H](O)C[C@H](O[C@H]3[C@@H](O)C[C@H](O[C@H]4CC[C@@]5(C)[C@H](CC[C@@H]6[C@@H]5CC[C@]5(C)[C@@H](C7=CC(=O)OC7)CC[C@]65O)C4)O[C@@H]3C)O[C@@H]2C)C[C@H](O)[C@@H]1O
[4]
  Potency: 0.0465 µM (active)
[12]
  Potency: 0.165 µM (active)
[5]
  Potency: 0.0737 µM (active)
[13]
  Potency: 0.104 µM (active)
[7]
  Potency: 0.329 µM (active)
[8]
  Potency: 1.04 µM (active)
[11]
  Potency: 0.148 µM (active)
Furin (Homo sapiens)
  Potency: inactive
[2]
  Potency: inactive
[3]
  Potency: inactive
[14]
  Potency: inactive

## CC[C@@H](CO)NC(=O)[C@@H]1C=C2c3cccc4[nH]cc(c34)C[C@H]2N(C)C1
[1]
  Potency: 25.1 µM (active)
[2]
  Potency: 23.8 µM (active)

## CC(=O)[C@H]1CC[C@H]2[C@@H]3CC[C@H]4C[C@H](O)CC[C@]4(C)[C@H]3C(=O)C[C@]12C
[1]
  Potency: inactive
[2]
  Potency: inactive
[3]
  Potency: inactive

## Cc1ccc(S(=O)(=O)N[C@@H](CCCCN)C(=O)CCl)cc1
[1]
  Potency: 56.2 µM (active)
[2]
  Potency: inactive
[3]
  Potency: inactive

## c1ccc2c(c1)OCC(C1=NCCN1)O2 (stereo not drawn)
[1]
  Potency: 56.2 µM (active)
[2]
  Potency: inactive
[3]
  Potency: inactive

## CCCN1CCC[C@@H]2Cc3[nH]ncc3C[C@H]21
[1]
  Potency: inactive
[2]
  Potency: inactive
[3]
  Potency: inactive

## Cc1sc2c(c1C)C(c1ccc(Cl)cc1)=N[C@@H](CC(=O)OC(C)(C)C)c1nnc(C)n1-2
[10]
  Potency: inactive
[12]
  Potency: inactive
[5]
  Potency: inactive
[11]
  Potency: inactive

## C[C@@H]1[C@@H](C(=O)C[C@H]2O[C@@H]3O[C@]4(C)CC[C@@H]5[C@H](C)CC[C@@H]([C@H]2C)[C@@]35OO4)O[C@@H]2O[C@]3(C)CC[C@H]4[C@H](C)CC[C@@H]1[C@@]24OO3
[10]
  Potency: inactive
[5]
  Potency: 0.928 µM (active)
[13]
  Potency: 0.737 µM (active)
[6]
  Potency: inactive
[7]
  Potency: 13.1 µM (active)
[3]
  Potency: inactive

## Cn1cc(C2=C(c3cn(C4CCN(Cc5ccccn5)CC4)c4ccccc34)C(=O)NC2=O)c2ccccc21
[10]
  Potency: inactive
[12]
  Potency: inactive
[9]
  Potency: inactive
[11]
  Potency: inactive
[3]
  Potency: inactive

## C[C@@H]1[C@@H](CC(C[C@H]2O[C@@H]3O[C@]4(C)CC[C@@H]5[C@H](C)CC[C@@H]([C@H]2C)[C@@]35OO4)C[S+](=O)([O-])c2ccc(COC(=O)N(C)C)cc2)O[C@@H]2O[C@]3(C)CC[C@H]4[C@H](C)CC[C@@H]1[C@@]24OO3 (stereo partly drawn)
[4]
  Potency: 2.33 µM (active)
[10]
  Potency: 13.1 µM (active)
[5]
  Potency: 0.0827 µM (active)
[7]
  Potency: 4.65 µM (active)
[9]
  Potency: 0.233 µM (active)
[3]
  Potency: inactive

## N[C@@H](Cc1ccc(N(CCCl)CCCl)cc1)C(=O)O
[4]
  Potency: 16.5 µM (active)
[10]
  Potency: inactive
[9]
  Potency: 26.1 µM (active)
[11]
  Potency: 18.7 µM (active)
[3]
  Potency: inactive

## CC(CCc1ccccc1)NC(C)C(O)c1ccc(O)cc1 (stereo not drawn)
[1]
  Potency: inactive
[2]
  Potency: inactive
[3]
  Potency: inactive

## CCn1cc(C(=O)O)c(=O)c2ccc(C)nc21
[1]
  Potency: inactive

## O=P1(NCCCl)OCCCN1CCCl (stereo not drawn)
[4]
  Potency: inactive
[10]
  Potency: inactive
[12]
  Potency: inactive
[5]
  Potency: inactive
[13]
  Potency: inactive
[6]
  Potency: inactive
[7]
  Potency: inactive
[9]
  Potency: inactive
[11]
  Potency: inactive
[3]
  Potency: inactive
